High-throughput results deposited in PubChem BioAssay by National Center for Advancing Translational Sciences (NCATS).
An excerpt weighted towards active compounds, which were near 10% of everything screened.
HP1b chromo inh: HP1-beta chromodomain-methylated histone interaction inhibition | P83916 | AlphaScreen HP1-beta / biotin-H3K9me3 peptide binding | Potency, µM (top dose mostly 114 µM), without a hit: top-dose activity change, negative = inhibition, actives largely listed as inhibitors | hit rate 0.56% among 390,000; also: potency is read from the fitted curve at half-maximal effect; nearly all actives have a fitted effect of over 70% in size
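Compound inhibition of the preformed complex between 50 nM HP1-beta and 50 nM biotinylated H3K9me3 peptide was read by AlphaScreen. Buffer was PBS pH 7.4 with 0.01% Tween-20. Incubations ran 30 min at room temperature, with 10 ug/mL donor/acceptor beads.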
BAZ2B block: inhibitors of human BAZ2B bromodomain; hit rate 4.4% among 360,000; AID 504333; Potency, µM (titrated, usually from 114 µM), for the others: at the highest dose activity change, negative = inhibition, most hits filed as inhibitors; AlphaScreen BAZ2B-H3K14Ac peptide displacement; Q9UIF8; also: potency is read from the fitted curve at half-maximal effect; % is scaled to controls: 0 for no effect and ±100 for the full control effect; nearly all actives have a fitted effect of over 60% in size
Target sequence (Q9UIF8 whole entry, looked up): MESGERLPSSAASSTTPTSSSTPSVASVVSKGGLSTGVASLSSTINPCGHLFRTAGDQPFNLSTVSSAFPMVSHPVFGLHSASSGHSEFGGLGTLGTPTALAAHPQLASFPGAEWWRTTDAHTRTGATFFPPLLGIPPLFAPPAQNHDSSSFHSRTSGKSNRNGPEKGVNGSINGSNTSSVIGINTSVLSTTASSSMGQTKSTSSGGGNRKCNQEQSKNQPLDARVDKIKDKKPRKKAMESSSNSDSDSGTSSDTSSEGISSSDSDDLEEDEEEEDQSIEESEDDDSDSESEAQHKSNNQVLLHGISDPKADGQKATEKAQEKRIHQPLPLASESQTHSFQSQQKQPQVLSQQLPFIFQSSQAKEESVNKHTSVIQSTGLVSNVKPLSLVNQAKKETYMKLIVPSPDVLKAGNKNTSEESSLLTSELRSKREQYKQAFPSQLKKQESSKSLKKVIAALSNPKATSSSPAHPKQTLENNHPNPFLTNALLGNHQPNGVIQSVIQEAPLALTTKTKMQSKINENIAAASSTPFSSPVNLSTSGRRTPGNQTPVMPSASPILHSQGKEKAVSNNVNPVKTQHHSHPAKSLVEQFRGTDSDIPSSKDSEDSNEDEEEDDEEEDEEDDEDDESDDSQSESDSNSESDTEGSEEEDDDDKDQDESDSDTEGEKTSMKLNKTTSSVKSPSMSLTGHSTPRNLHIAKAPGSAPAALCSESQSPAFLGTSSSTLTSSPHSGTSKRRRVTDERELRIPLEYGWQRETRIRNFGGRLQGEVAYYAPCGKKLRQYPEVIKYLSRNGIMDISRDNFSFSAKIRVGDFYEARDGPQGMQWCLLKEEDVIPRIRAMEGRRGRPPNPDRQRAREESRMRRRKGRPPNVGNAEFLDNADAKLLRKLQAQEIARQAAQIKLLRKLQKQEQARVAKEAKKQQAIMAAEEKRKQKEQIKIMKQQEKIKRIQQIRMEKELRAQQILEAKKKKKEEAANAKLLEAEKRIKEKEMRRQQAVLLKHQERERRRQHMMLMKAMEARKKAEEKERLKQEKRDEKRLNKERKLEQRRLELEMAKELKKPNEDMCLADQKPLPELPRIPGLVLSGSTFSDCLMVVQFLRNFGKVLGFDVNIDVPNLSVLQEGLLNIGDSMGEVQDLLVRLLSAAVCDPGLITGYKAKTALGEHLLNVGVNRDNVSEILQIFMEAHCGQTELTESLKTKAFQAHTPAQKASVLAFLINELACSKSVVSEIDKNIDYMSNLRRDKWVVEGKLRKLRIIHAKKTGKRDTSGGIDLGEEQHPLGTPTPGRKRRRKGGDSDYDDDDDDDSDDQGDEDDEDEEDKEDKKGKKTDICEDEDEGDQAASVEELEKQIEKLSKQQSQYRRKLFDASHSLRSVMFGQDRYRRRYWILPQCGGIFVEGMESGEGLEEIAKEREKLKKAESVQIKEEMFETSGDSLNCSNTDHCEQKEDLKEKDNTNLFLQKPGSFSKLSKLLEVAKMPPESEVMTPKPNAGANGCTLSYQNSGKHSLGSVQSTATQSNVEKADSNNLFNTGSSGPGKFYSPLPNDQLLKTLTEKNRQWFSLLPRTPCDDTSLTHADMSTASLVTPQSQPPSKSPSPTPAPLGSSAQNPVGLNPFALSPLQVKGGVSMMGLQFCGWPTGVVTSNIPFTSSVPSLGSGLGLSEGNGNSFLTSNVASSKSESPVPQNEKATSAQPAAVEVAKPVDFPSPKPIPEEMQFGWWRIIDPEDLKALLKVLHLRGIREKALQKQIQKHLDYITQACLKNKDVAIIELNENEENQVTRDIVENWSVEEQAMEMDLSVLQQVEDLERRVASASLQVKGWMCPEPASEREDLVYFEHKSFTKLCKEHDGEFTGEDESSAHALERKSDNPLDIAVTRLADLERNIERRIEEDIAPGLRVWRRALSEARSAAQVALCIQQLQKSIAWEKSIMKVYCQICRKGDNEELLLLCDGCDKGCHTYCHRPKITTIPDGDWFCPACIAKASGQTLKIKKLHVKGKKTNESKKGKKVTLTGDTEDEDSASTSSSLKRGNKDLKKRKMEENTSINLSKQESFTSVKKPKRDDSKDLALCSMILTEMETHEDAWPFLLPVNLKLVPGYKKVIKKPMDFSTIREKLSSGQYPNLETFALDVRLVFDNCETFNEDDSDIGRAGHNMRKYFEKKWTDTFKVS
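BAZ2B 50 nM plus b-H3(5-23)K14Ac 50 nM, PBS pH 7.4/0.01% Tween-20, 30 min RT; compound added (max 110 uM), 30 min RT; streptavidin donor/Ni-chelate acceptor beads 10 ug/mL final, 20 min dark; AlphaScreen read.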
JMJD2A Tudor inh: JMJD2A Tudor domain (human) inhibition | O75164 | hit rate 4.4% among 390,000 | AlphaScreen JMJD2A-Tudor / H3K4me3 peptide binding | Potency, µM (highest dose often 114 µM), without a hit: at the highest dose activity change, negative = inhibition, hits mostly inhibitors; also: potency is read from the fitted curve at half-maximal effect; % is scaled to controls: 0 for no effect and ±100 for the full control effect; nearly all actives have a fitted effect of over 50% in size
G9a inh: blocks human histone lysine methyltransferase G9a. Q96KQ7. AID 504332. G9a H3K9 monomethylation, AlphaScreen, 2 h. Potency, µM (titrated, usually from 102 µM), without a hit: at the top dose activity, negative = inhibition, hits mostly inhibitors. hit rate 8.8% among 350,000; also: potency is read from the fitted curve at half-maximal effect; % is scaled to controls: 0 for no effect and ±100 for the full control effect; nearly all actives have a fitted effect of over 75% in size
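G9a (20 nM) was preincubated 15 min with compound, then reacted 2 h at room temperature with 500 nM biotin-H3K9 peptide and 20 µM SAM. Monomethyl-H3K9 detected by AlphaScreen using anti-H3K9me1 antibody.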
Six1-Eya2 inh: blocks human Six1 binding to Eya2; Q15475+O00167; AlphaScreen GST-Six1/His-Eya2 binding, biochemical; hits give low values; activity change, % (concentration not given with the values); hit rate 0.56% among 360,000; AID 651725; in the data active = activity change below about -65%; inconclusive = mostly about -30% to -63%; also: % is scaled to controls: 0 for no effect and ±100 for the full control effect
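AlphaScreen luminescence read after one hour at 37 °C in darkness. Pin-transferred compounds met GST-Six1 and His-Eya2 protein (5X stock 250 nM/500 nM) plus glutathione donor and Ni-chelate acceptor beads (5X, 50 ug/mL).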
CtBP-E1A blk: CtBP/E1A binding inhibition; AlphaScreen GST-E1A/His-CtBP binding, 1536-well; hits give low values; AID 651724; hit rate 0.49% among 340,000; activity change, % (no concentration beside the values); in the data active = activity change below about -65%; inconclusive = mostly about -30% to -63%; also: % is scaled to controls: 0 for no effect and ±100 for the full control effect
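GST-E1A and His-tagged CtBP (125 nM each as 5X stock) were preincubated with pin-transferred compound for 2 h at 37 °C in the dark, then glutathione donor and nickel acceptor beads were added for 1 h before AlphaScreen reading.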
An asterisk follows results filed as active; ? = inconclusive; . = not tested or not shown; ! = not confirmed by another sample; [ ] = dose if it differs, or a comment. Unless noted, calls follow the shape of the dose curve; as a rule, active = well fitted inhibition curve with a large enough effect; inconclusive = small, poorly fitted or top-dose-only effect; inactive = no such curve, though single readings can be large or run the other way.

SMILES | HP1b chromo inh | BAZ2B block | JMJD2A Tudor inh | G9a inh | Six1-Eya2 inh | CtBP-E1A blk
O=C(NN=Cc1ccc(O)cc1O)c1ccccc1NS(=O)(=O)c1cccs1 | 30% | . | ? | . | ? | -80*
CN(CC(=O)N1CCN(Cc2ccccc2)CC1)S(=O)(=O)c1ccc(Br)cc1 | 16% | -24% | -11% | -1% | -4 | 5
CC1=CN2C(=N)/C(=C/c3ccc(Sc4ccc(Cl)cc4)o3)C(=O)N=C2S1 | 7% | -4% | -6% | 27%[59 µM] | -7 | -10
CCCCCC(O)CCc1n[nH]c(=S)n1-c1ccccc1 (configuration not stated) | 13% | 5%[57.1 µM] | 20µM* | 8.9µM* | 6 | -4
COc1cccc(CN2CCN(S(=O)(=O)c3ccccc3)CC2)c1OC | ? | . | 28µM* | . | -8 | -1
Cn1c(=O)c(CCc2ccccc2)nc2cncnc21 | . | . | . | 1%[12.7 µM] | . | .
Cc1cnn(C(=S)NCC2CCCO2)c1 (configuration not stated) | 47% | -2% | 4.5µM* | 32µM* | 4 | -9
COc1ccc(/C=C/c2nc3ccccc3n2C)cc1 | 76% | 7% | 36% | 18%[59 µM] | 12 | -9
CCOC(=O)C1=C(O)/C(=C/c2cc(OC)c(O)c(OC)c2)SC1=Nc1ccc(OC)cc1 | 9% | -34% | -21% | 8.9µM* | -3 | .
CCn1c(-c2ccccc2)csc1=Nc1ccc(O)cc1 | ? | 20µM* | 32µM* | 3.5µM* | ? | ?
CC(C)n1nnnc1C1c2ccccc2C(=O)N1C1CC1 (configuration not stated) | . | . | . | . | 7 | -21
Cc1cc(Cn2nnnc2-c2ccncc2)cc(C)c1O | 47% | -11% | -6% | 35µM* | -1 | -12
CC(C)(C)NC(=O)CN(Cc1ccc2c(c1)OCO2)C(=O)CCC(=O)Nc1nccs1 | 39% | -21% | -2% | 40µM* | -3 | 7
COCCNC(=S)N/N=C/c1ccccc1C(=O)O | 17% | ? | ? | 8.9µM* | 4 | 1
Cc1cc(N2CCOCC2)nc2ccc(NC(=O)C3CCCCC3)cc12 | 56% | . | -11% | . | . | .
CCC1=NN(S(=O)(=O)c2ccc(C)cc2)C(O)(C(F)(F)F)C1 (configuration not stated) | 51% | -11% | 5% | 40µM* | -1 | 7
CCOC(=O)/C(C#N)=C1\CCCN1CC(N)=S | -25% | -23% | -18% | 18µM* | 1 | 7
NS(=O)(=O)Nc1c(Br)cc(Br)c2cccnc12 | 17% | . | ? | . | . | .
CCc1ccc(S(=O)(=O)/N=C2\C=C(Nc3cccc(C(=O)O)c3)C(=O)c3ccccc32)cc1 | ? | 10µM* | 18µM* | 14µM* | ? | -75*
Cc1oc(/N=C/c2ccc(O)cc2O)c(C#N)c1C | -4% | -4% | -7% | 45µM* | -1 | 5
NC(Cc1cccc(-c2ccccc2CP(=O)(O)O)c1)C(=O)O (configuration not stated) | . | . | . | 9.5µM*! | . | .
c1coc(-c2nnc(-c3ccco3)nn2)c1 | 45µM* | 20µM* | 25µM* | 20µM* | ? | -18
CCN(CC)S(=O)(=O)c1ccc2c(c1)nc(-c1ccccn1)n2C | 2% | 4% | 32µM* | 10µM* | -16 | 0
COC(=O)C1=C[C@@H](C(=O)OC)C2C3=C(C(=O)[C@]2(CC(C)C)NC(=O)c2ccccc2)[C@H](C)n2c(=O)n(-c4ccccc4)c(=O)n2[C@@H]3C1 (some centres not stated) | 34% | . | -11% | . | . | .
COc1cc2c(cc1OC)-c1cc(Nc3ccc(F)cc3)nc(=O)n1CC2 | 39% | 1% | -10% | 24% | ? | .
SMILES | HP1b chromo inh | BAZ2B block | JMJD2A Tudor inh | G9a inh | Six1-Eya2 inh | CtBP-E1A blk
COc1cc(CNCc2ccco2)cc(OC)c1O | 35% | -4% | -6% | 71µM* | -1 | 0
CCCCOC(=O)Nc1ccc(C(N)=O)cc1 | 27% | -18% | 2% | 7%[59 µM] | 4 | 5
N#Cc1nc(-c2ccc(OCc3ccccc3)cc2)oc1NCCCn1ccnc1 | 45µM* | 18µM* | 28µM* | ? | -8 | -1
CC(C(=O)O)c1ccc(C(=O)c2ccccc2)s1 (configuration not stated) | 51% | 10% | -14% | ? | 3 | -13
COCCn1c(CN2CCc3ccccc3C2)nc2c1c(=O)n(C)c(=O)n2C | 33% | -5% | -2% | . | -5 | 3
O=C(CC(c1ccc(F)cc1)c1ccco1)N1CCCC1 (configuration not stated) | 32% | 7% | -20% | 40µM* | 0 | 13
Cc1ccc(C)c(N2CCN(C(=O)CCCCCn3c(=O)[nH]c4ccccc4c3=O)CC2)c1 | 12% | -39% | -33% | -1%[59 µM] | . | .
CNC(=O)N/N=C(\N)c1ccccn1 | 40% | ? | ? | 10µM* | -9 | .
O=C(CN1CCCCCC1)Nc1ccccc1F | ? | 56µM* | 2.2µM* | 8.9µM* | 12 | 14
O=C(NCc1ccccn1)C1(C(F)(F)F)C/C(=C\Cc2ccccc2)CCCO1 (configuration not stated) | -12% | . | 32µM* | . | . | .
C=CCn1c(=S)[nH]c2scc(-c3cccs3)c2c1=O | 34% | -36% | -23% | -4%[59 µM] | -7 | 2
Cc1cc(C)c2c(N)c(C(=O)NNC(=O)c3ccccc3)sc2n1 | 42% | -26% | -11% | 45µM* | 11 | 4
Cc1cccc(C(=O)Nc2ccccc2OCc2cc(=O)n3ccccc3n2)c1 | 20%[57 µM] | 7% | -11% | 2%[59 µM] | . | .
COC(=O)c1sc2ccccc2c1N | -1% | 13% | -28% | ? | 5 | 4
Cc1ccc(CN2CCSc3ccc(C(=O)Nc4ccc(F)cc4F)cc32)cc1 | 120% | 15% | 15% | 22%[59 µM] | . | .
COc1ccc(C=C(c2nc3ccccc3s2)c2nc3ccccc3s2)cc1O | ? | ? | ? | ? | -25 | 3
CC/C(=C\C(=O)c1cccnc1)Nc1ccc(C)c(C)c1 | ? | -54% | 50µM* | 40µM* | -8 | -6
CCOc1ccccc1Nc1nc(-c2cccnc2)cs1 | -24% | ? | ? | -15%[59 µM] | -27 | -2
CCc1c(C)[nH]n(-c2nc(-c3ccccc3)cs2)c1=O | 0% | -3% | -18%[11.4 µM] | 50µM* | 3 | .
CC(C)(C)c1ccc(-c2nc(C#N)c(NCc3ccncc3)o2)cc1 | -19% | 79µM* | 79µM* | 20µM* | -7 | -7
CCOC(=O)c1[nH]ncc1CN1CCCC(C(=O)c2ccc(C(C)(C)C)cc2)C1 (configuration not stated) | 34% | -11% | -11% | 1% | 0 | -2
